Assay [1] in a line: Viability qHTS for spleen associated tyrosine kinase inhibitor (SYKi) naive MV4-11 cells (AID 1963823). Further: nearly all actives have a fitted effect of over 40% in size. The essentials:
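qHTS, SYK inhibitor-naive MV4-11; 500 cells/well; 72 hr compound exposure, 37 C; CellTiter-Glo added, 10 min RT; luminescence read.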
A general note: In qHTS, concentration-response curves come from the screen itself.

The nature of assay [2]: Viability qHTS for spleen associated tyrosine kinase inhibitor (SYKi) drug resistant MV4-11 cells (AID 1963824). Further: nearly all actives have a fitted effect of over 35% in size. The method, boiled down:
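SYK-inhibitor-resistant MV4-11 AML cells were seeded at 500 per well onto compound and cultured 72 hours (37 °C, 5% CO2). CellTiter-Glo was then added, and after 10 min at room temperature, luminescence gave viability.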

Molecules are shown by their SMILES. Inconclusive results are not listed. Unmarked numbers belong to inactive results. The source made the active and inactive calls. The call rests on the fitted dose curve; in most records, active means well fitted cell-killing curve with a large enough effect; inconclusive means small, poorly fitted or top-dose-only effect, or effect the other way; inactive means no such curve, though single readings can be large or run the other way.
Potency means the concentration at half of the fitted maximal effect.

Take `C=C(C)C(=O)O[C@H]1C[C@@](C)(O)C(=O)CC(O)/C(C)=C\[C@H]2OC(=O)C(=C)[C@H]12` (stereo partly drawn): the Potency is 1.61 µM (active) in assay [1] and 2.02 µM (active) in assay [2].

For `C[C@@H]1O[C@@H](O[C@H]2[C@H](O[C@H]3[C@H](O[C@H]4CC[C@@]5(C)C(CC[C@]6(C)C5CC=C5[C@@H]7CC(C)(C)CC(=O)[C@]7(C)CC[C@]56C)[C@@]4(C)CO)O[C@H](C(=O)O)[C@@H](O)[C@@H]3O)O[C@H](CO)[C@H](O)[C@@H]2O)[C@H](O)[C@H](O)[C@H]1O` (stereo partly drawn), the viability (% of control) in assay [1] was 81.7% [at 9.25 µM]. Moreover, the viability, % of control in assay [2] was 68.7% [at 9.25 µM].

In the case of `C=C(C(=O)O)C1CC2=C(C)C(=O)CC2C(C)CC1O` (stereo not drawn), the results for the Potency in assay [1] and in assay [2] were 4.61 µM (active) and 3.66 µM (active), respectively.

As for `C=C1[C@@H]2CC[C@@]3(C)[C@H](c4ccoc4)OC(=O)C[C@]13O[C@H]1CC(=O)C(C)(C)[C@H](C(O)C(=O)OC)[C@]12C` (stereo partly drawn), the Potency entry in assay [1] and in assay [2] was “inactive” each time.

On to `COC(=O)C1=COC(O[C@@H]2O[C@H](CO)[C@@H](O)[C@H](O)[C@H]2O)/C(=C\COC(=O)c2ccc(OC3OC(CO)C(O)C(O)C3O)c(OC)c2)C1CC(=O)OCCc1ccc(O)cc1` (stereo partly drawn), for which the viability (% of control) in assay [1] is 83.5% [at 9.25 µM]. Further, the viability, % of control in assay [2] is 105% [at 9.25 µM].

In the case of `CC(=O)O[C@@H]1CC2C(C)(C)C(=O)C=C[C@]2(C)C2CC[C@@]3(C)[C@H](c4ccoc4)OC(=O)[C@H]4O[C@]43[C@@]21C` (stereo partly drawn), the Potency in assay [1] is 10 µM (active); in assay [2], 7.09 µM (active).

Consider `CCOC(=O)N1CCC(CN(Cc2ccc(Cl)cc2)Cc2ccc([N+](=O)[O-])s2)C1` (stereo not drawn), for which the Potency in assay [1] was 10.3 µM (active); in assay [2], 16.4 µM (active).

For `C=C1C(O)CC2C(C(=O)O)=COC(O[C@@H]3O[C@H](COC(=O)/C=C/c4ccc(O)cc4)[C@@H](O)[C@H](O)[C@H]3O)C12` (stereo partly drawn), the Potency result in assay [1] and in assay [2] was “inactive” in each case.

On to `C[C@@H]1O[C@@H](OC2C(O[C@H]3[C@H](O[C@H]4CC[C@@]5(C)C(CC[C@]6(C)C5CC=C5C7CC(C)(C)CC(O)[C@]7(C)CC[C@]56C)C4(C)C)O[C@H](C(=O)O)[C@@H](O)[C@@H]3O)OC(CO)C(O)C2O)[C@H](O)[C@H](O)[C@H]1O` (stereo partly drawn), for which, in assay [1], the viability (% of control) is 84.2% [at 9.25 µM]. The viability, % of control in assay [2] is 97.3% [at 9.25 µM].

As for `Cc1cc(C)nc(NS(=O)(=O)c2ccc(NC(=S)NC(=O)COc3ccc(Br)cc3Cl)cc2)n1`, the Potency result in assay [1] and in assay [2] was “inactive” throughout.

Regarding `C=C(C)C(O)COc1ccc(CC(=O)O)cc1` (stereo not drawn), the Potency entry in assay [1] and in assay [2] was “inactive” in each case.

Consider `Cc1c(Cl)cccc1S(=O)(=O)Nc1nc(NCCc2ccccc2)nc2c1CN(Cc1ccccc1)CC2`, for which the Potency in assay [1] is 16.4 µM (active); in assay [2] it was 13 µM (active).

In the case of `OCC(CO)(CO)NCC(O)Cn1c2ccc(Cl)cc2c2cc(Cl)ccc21` (stereo not drawn), the Potency is 20.6 µM (active) in assay [1] and 11.6 µM (active) in assay [2].

For `CC(=O)O[C@@H]1C[C@H](O)[C@@]23CO[C@H](O)[C@]1(C)C2C[C@@H](O)[C@]1(C)C3C(=O)[C@H](OC(C)=O)[C@@]2(C)[C@H](c3ccoc3)C[C@H]3O[C@]321` (stereo partly drawn), the results for the Potency in assay [1] and in assay [2] were 0.0385 µM (active) and 0.0343 µM (active), respectively.

Turning to `CNC(=O)[C@@H](c1ccccc1)N1CCc2cc(OC)c(OC)cc2[C@@H]1CCc1ccc(C(F)(F)F)cc1`, the Potency in assay [1] and in assay [2] was 20.6 µM (active) in each case.

Regarding `C=C1CC[C@@H](O)[C@]2(C)CC[C@H]3C(=C)C(=O)O[C@@H]3[C@@H]12`, the Potency in assay [1] is 18.4 µM (active); in assay [2], 11.6 µM (active).

Consider `C/C=C(/C=C(C)/C=C/C=C/C=C(\C)C(=O)C12OC1C(O)(CCO)NC2=O)C(=O)OC` (stereo not drawn), for which the Potency in assay [1] was 8.93 µM (active); in assay [2], 11.2 µM (active).

As to `C[C@H]1O[C@@H](O[C@H]2CC[C@@]3(C)C(CC[C@]4(C)C3CC=C3C5CC(C)(C)CC[C@]5(C(=O)O)CC[C@]34C(=O)O)C2(C)C)[C@H](O)[C@@H](O)[C@@H]1O` (stereo partly drawn), the Potency result in assay [1] and in assay [2] was “inactive” each time.

Consider `CC(=O)N[C@H]1[C@H](O[C@H]2CC[C@@]3(C)C(CC[C@]4(C)C3CC=C3C5CC(C)(C)CC[C@]5(C(=O)O)[C@H](O[C@@H]5O[C@H](CO)[C@@H](O)[C@H](O)[C@H]5O)C[C@]34C)C2(C)C)O[C@H](CO[C@@H]2OC[C@H](O)[C@H](O)[C@H]2O[C@@H]2OC[C@@H](O)[C@H](O)[C@H]2O)[C@@H](O)[C@@H]1O` (stereo partly drawn), for which, in assay [1], the viability (% of control) was 57% [at 9.25 µM]. Also, the viability, % of control in assay [2] was 81.4% [at 9.25 µM].

`C[C@H](N)C(=O)N[C@@H](Cc1ccc(O)cc1)C(=O)N1CCC[C@H]1C(=O)NCC(=O)N[C@@H](CCCCN)C(=O)N[C@@H](Cc1ccccc1)C(N)=O`: in assay [1], the viability (% of control) was 94.9% [at 9.25 µM]. Further, in assay [2], the viability, % of control is 89.8% [at 9.25 µM].

Take `CC12CCC(C(OC3OC(COC4OCC(O)(CO)C4O)C(O)C(O)C3O)C1)C(C)(C)O2` (stereo not drawn): the Potency result in assay [1] and in assay [2] was “inactive” in each case.

Take `CCOC(=O)c1ccc(N(C)c2csc(-c3ccccc3)n2)cc1`: the Potency entry in assay [1] and in assay [2] was “inactive” throughout.

For the compound `O=C(Cc1ccc(Cl)cc1)Nc1cnccc1C(=O)O`, the Potency result in assay [1] and in assay [2] was “inactive” each time.

In the case of `CC1OC(OC2C(O)C(C(=O)O)OC(OC3CCC4(C)C(CCC5(C)C4C=CC4=C6CC(C)(C)CC(O)C6(C)CCC45C)C3(C)C)C2OC2OCC(O)C(O)C2O)C(O)C(O)C1O` (stereo not drawn), in assay [1], the viability (% of control) is 89.1% [at 9.25 µM]. Also, the viability, % of control in assay [2] is 97.4% [at 9.25 µM].

The values are drawn from PubChem BioAssay (NCATS).
